# Results reported in the supplement of paper PMC9262897, “Low-cost anti-mycobacterial drug discovery using engineered E. coli” (Nature Communications, 2022).
# Where a name gives a salt, the structure may show the parent alone. ± gives the standard deviation of the averaged measurements.
# Assays:
# Experiment in all cases: growth (OD600 after 10 h); higher = more growth (less inhibition)
# [1] = test system: E. coli TESEC Alr+ wild-type control; conditions: compound 0.1 mM; raw OD600 reference: median of DMSO wells 0.241, cell-free background 0.041
# Protocol: (§1)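 TESEC Mtb Alr E. coli, or the Alr+ wild-type control, in 384-well plates with Prestwick library compounds at 0.1 mM and 1% DMSO, across arabinose induction levels of 1E3 to 1E7 nM. Growth is read as OD600 after 10 h at 37 °C in triplicate biological replicates.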
# E. coli TESEC Mtb Alr [2] = conditions: compound 0.1 mM
# Protocol: as §1
# E. coli TESEC Mtb Asd = conditions: compound 0.1 mM
# Protocol: (§2)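 TESEC E. coli strains in which the native enzyme is deleted and replaced by arabinose-inducible Mtb Asd, DapB, CysH or TrpD, each grown in its selective medium. Strains were screened against the Prestwick library at 0.1 mM and 1% DMSO in 384-well format at low and high arabinose induction. Growth is read as OD600 after 10 h in triplicate.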
# E. coli TESEC Mtb DapB = conditions: compound 0.1 mM
# Protocol: as §2
# E. coli TESEC Mtb Alr [3] = conditions: compound 0.1 mM; remark: listed apart in the source
# Protocol: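 TESEC Mtb Alr E. coli (ΔaraC ΔtolC ΔentC Δalr ΔdadX, arabinose-inducible Mtb Alr) or the Alr+ wild-type control strain, grown in defined M9-fructose medium without D-alanine in 96-well plates with Prestwick library compounds at 0.1 mM and 1% DMSO. Low Alr induction is 0.1 µM arabinose and high induction is 10 mM arabinose.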
# [4] = arabinose 1000 nM, raw OD600 reference: median of DMSO wells 0.294, cell-free background 0.041
# [5] = arabinose 10000 nM, raw OD600 reference: median of DMSO wells 0.264, cell-free background 0.041
# [6] = arabinose 100000 nM, raw OD600 reference: median of DMSO wells 0.201, cell-free background 0.041
# [7] = arabinose 1000000 nM, raw OD600 reference: median of DMSO wells 0.193, cell-free background 0.041
# [8] = arabinose 10000000 nM, raw OD600 reference: median of DMSO wells 0.146, cell-free background 0.041
# [9] = arabinose induction (level): High, raw OD600 reference: median of DMSO wells 0.331, cell-free background 0.041
# [10] = arabinose induction (level): Low, raw OD600 reference: median of DMSO wells 0.417, cell-free background 0.041
# [11] = arabinose induction (level): High, raw OD600 reference: median of DMSO wells […], cell-free background 0.041
# [12] = arabinose induction (level): Low, raw OD600 reference: median of DMSO wells 0.227, cell-free background 0.041
# [13] = arabinose 100 nM, raw OD600 reference: median of DMSO wells 0.413, cell-free background 0.052
# [14] = arabinose 10000000 nM, raw OD600 reference: median of DMSO wells […], cell-free background 0.052
Compound,growth [1],growth (E. coli TESEC Mtb Alr [2]; [4]),growth (E. coli TESEC Mtb Alr [2]; [5]),growth (E. coli TESEC Mtb Alr [2]; [6]),growth (E. coli TESEC Mtb Alr [2]; [7]),growth (E. coli TESEC Mtb Alr [2]; [8]),growth (E. coli TESEC Mtb Asd; [9]),growth (E. coli TESEC Mtb Asd; [10]),growth (E. coli TESEC Mtb DapB; [11]),growth (E. coli TESEC Mtb DapB; [12]),growth (E. coli TESEC Mtb Alr [3]; [13]),growth (E. coli TESEC Mtb Alr [3]; [14])
CN[C@@H]1[C@@H](O)[C@@H](O[C@@H]2[C@@H](O)[C@H](O[C@H]3OC(CN)=CC[C@H]3N)[C@@H](N)C[C@H]2N)OC[C@]1(C)O [Sisomicin sulfate],0.0439 ± 0.00085,0.04797 ± 0.00015,0.0404 ± 0.00055,0.0483 ± 0.00072,0.0422 ± 0.00046,0.0657 ± 0.002,0.075 ± 0.0066,0.107 ± 0.055,0.144 ± 0.032,0.0843 ± 0.01,0.231 ± 0.15,0.3071 ± 0.0019
C[C@]12C=CC(=O)C=C1CC[C@H]1[C@@H]3C[C@@H](O)[C@](O)(C(=O)CO)[C@@]3(C)C[C@H](O)[C@@]12F [Triamcinolone],0.222 ± 0.0077,0.256 ± 0.033,0.266 ± 0.0064,0.157 ± 0.014,0.142 ± 0.0088,0.127 ± 0.0023,0.222 ± 0.011,0.452 ± 0.014,0.191 ± 0.014,0.229 ± 0.022,0.4315 ± 0.0037,0.306 ± 0.03
C[C@H]1NC(=O)NC1=O [Methylhydantoin-5-(D)],0.257 ± 0.0085,0.323 ± 0.014,0.268 ± 0.005,0.2 ± 0.019,0.186 ± 0.0032,0.156 ± 0.0032,0.46 ± 0.085,0.467 ± 0.0073,0.202 ± 0.012,0.244 ± 0.012,0.405 ± 0.015,0.321 ± 0.015
CCCCOc1ccc(CC(=O)NO)cc1 [Bufexamac],0.204 ± 0.0088,0.247 ± 0.014,0.243 ± 0.0037,0.202 ± 0.025,0.118 ± 0.0015,0.0983 ± 0.0016,0.33 ± 0.0049,0.418 ± 0.034,0.18 ± 0.013,0.222 ± 0.088,0.4 ± 0.018,0.284 ± 0.0052
Cc1cc2c(s1)Nc1ccccc1N=C2N1CCN(C)CC1 [Olanzapine],0.207 ± 0.0059,0.286 ± 0.014,0.267 ± 0.0071,0.183 ± 0.015,0.158 ± 0.006,0.136 ± 0.0056,0.305 ± 0.043,0.457 ± 0.018,0.213 ± 0.029,0.249 ± 0.026,0.403 ± 0.014,0.319 ± 0.01
Cc1ccnc(NS(=O)(=O)c2ccc(N)cc2)n1 [Sulfamerazine],0.245 ± 0.0069,0.293 ± 0.013,0.229 ± 0.0029,0.211 ± 0.0032,0.154 ± 0.0069,0.133 ± 0.004,0.437 ± 0.023,0.4484 ± 0.0033,0.21 ± 0.0031,0.228 ± 0.018,0.42 ± 0.0052,0.334 ± 0.0087
